The whole screen tested about 10,000 compounds, of which fewer than 10 were called active. No rule for the calls is given here. A selection follows.

45 compounds from PubChem BioAssay AID588778 (Southern Research Institute, 2011) can be followed below.

A short description of this experiment: Vibrio cholerae motility inhibitors, OD read-out (AID 588778). Conditions: stronger effect = higher value.
[1] abbreviates: measured here: bacterial viability at 10 ug/mL.

As for `O=C(O)CCn1c2ccccc2c2ccccc21`, the inhibition runs as follows: (concentration not given here) 15.5% (inactive); under setting [1], -1.8%.

For the compound `COc1ccc(NC(=O)c2cc(S(=O)(=O)N3CCOCC3)c(Cl)cc2Cl)c([N+](=O)[O-])c1`, the inhibition is -16.3% (inactive) (concentration not given here) and -8.39% under setting [1].

Consider `O=C(NCc1ccc(Cl)c(Cl)c1)c1ccc(Br)o1`, for which the inhibition is, setting by setting: (concentration not given here) 20.3% (inactive); under setting [1], 4.03%.

As to `COc1ccc2cnn(-c3ccccc3)c(=O)c2c1OC`, the inhibition reads like this: (concentration not given here) 12% (inactive); under setting [1], 4.55%.

For the compound `CCOc1cc(C(=S)N2CC(C)OC(C)C2)cc(I)c1OCC(=O)N1CCCC1` (stereo not given), the inhibition is 11% (inactive) (concentration not given here) and 5.69% under setting [1].

As to `CC(C)(O)C#Cc1ccc(C(=O)NC2CCCCC2)cc1`, the inhibition by setting is: (concentration not given here) 12.9% (inactive); under setting [1], 20.2%.

Regarding `Cc1cc(=O)[nH]c2c1cnn2Cc1ccccc1`, the inhibition is 49.6% (inactive) (concentration not given here) and 17.8% under setting [1].

For `Cc1c(NC(=O)C2CC(c3c(F)cccc3Cl)=NO2)c(=O)n(-c2ccccc2)n1C` (stereo not given), the inhibition (concentration not given here) is 0.12% (inactive) and the inhibition under setting [1] was -4.39%.

For `CC1(C(=O)NN2CCOCC2)CC1(Cl)Cl` (stereo not given), the inhibition by setting is: (concentration not given here) 1.9% (inactive); under setting [1], -3.31%.

`CC(=O)c1cccc(NC(=O)C2CC(=O)N(Cc3ccccc3)C2)c1` (stereo not given): the inhibition by setting is: (concentration not given here) -14% (inactive); under setting [1], -3.46%.

For the compound `C#CCOc1c(Br)cc(/C=C/[N+](=O)[O-])cc1OC`, the inhibition is, setting by setting: (concentration not given here) 33.7% (inactive); under setting [1], 7.02%.

As to `COc1ccc(C(=O)NCc2ccoc2C(=O)O)cc1`, the inhibition is 16.5% (inactive) (concentration not given here) and 8.04% under setting [1].

As for `O=C(Cn1cnc2ccccc2c1=O)c1ccc(Br)cc1`, the inhibition was -17.8% (inactive) (concentration not given here) and -8.61% under setting [1].

On to `Cc1cc(C)n2nc(Cc3ccccc3)c(-c3cccc4ccccc34)c2n1`, for which the inhibition reads like this: (concentration not given here) 0.73% (inactive); under setting [1], 8.65%.

Consider `O=CN1Cc2ccccc2-c2ccccc2C1`, for which the inhibition is 6.8% (inactive) (concentration not given here) and 3.25% under setting [1].

Consider `O=C(CNC(=S)NC(=O)c1ccc(F)cc1)c1ccccc1`, for which the inhibition by setting is: (concentration not given here) -64% (inactive); under setting [1], -21.1%.

With `O=C(c1ccccc1Oc1ccc(C(F)(F)F)cc1[N+](=O)[O-])N1CCOCC1`, the inhibition by setting is: (concentration not given here) -15.4% (inactive); under setting [1], -2.04%.

For the compound `CN1CCN(C(=O)c2ccccc2NC(=O)Nc2ccccc2)CC1`, the inhibition was 15.9% (inactive) (concentration not given here) and 1.65% under setting [1].

Consider `COc1cccc(/C=C(\C#N)c2ccccc2)c1OC(C)C`, for which the inhibition was 22.8% (inactive) (concentration not given here) and -2.34% under setting [1].

As for `COc1ccc(C2/C(=C(\O)c3ccc(C)cc3)C(=O)C(=O)N2c2ncc(S(=O)(=O)c3ccc([N+](=O)[O-])cc3)s2)cc1` (stereo not given), the inhibition is, setting by setting: (concentration not given here) -0.505% (inactive); under setting [1], -2.23%.

As to `Cc1cc(NC(=O)CC2C(=O)N(c3ccccc3)C(=S)N2CCc2ccc(F)cc2)no1` (stereo not given), the inhibition (concentration not given here) is 13.3% (inactive) and the inhibition under setting [1] came to 9.96%.

For `Cc1ccc(NNC(=O)C(c2ccccc2)c2ccccc2)cc1`, the inhibition by setting is: (concentration not given here) 7.31% (inactive); under setting [1], 10%.

In the case of `Cc1ccc(CN2CC(C(=O)O)CC2=O)cc1` (stereo not given), the inhibition (concentration not given here) is 14.2% (inactive) and the inhibition under setting [1] is -5.3%.

On to `Cc1ccccc1NC(=O)NNc1ccc(F)cc1`, for which the inhibition runs as follows: (concentration not given here) 15.9% (inactive); under setting [1], 1.32%.

In the case of `CCOC(=O)c1sc(NC(=O)COc2ccc(Cl)cc2Cl)cc1C`, the inhibition was 19.1% (inactive) (concentration not given here) and 13.9% under setting [1].

As to `CCOc1ccc2nc(SCC(=O)Nc3ccc4c(c3)OCO4)[nH]c2c1`, the inhibition reads like this: (concentration not given here) 4.79% (inactive); under setting [1], 2.6%.

For the compound `Cn1cc(C2CC(=O)N(c3c(Cl)cccc3Cl)C2=O)c2ccccc21` (stereo not given), the inhibition was -0.44% (inactive) (concentration not given here) and 3.05% under setting [1].

`CC12CCC(C(=O)NCc3ccc4c(c3)OCO4)(c3nc4ccccc4nc31)C2(C)C` (stereo not given): the inhibition (concentration not given here) was 3.2% (inactive) and the inhibition under setting [1] was 0.26%.

On to `O=[N+]([O-])c1cccc(N2CCOCC2)c1`, for which the inhibition reads like this: (concentration not given here) 17.3% (inactive); under setting [1], 4.88%.

Consider `OC(COCc1ccc(Cl)cc1)CN1CCN(c2cccc(Cl)c2)CC1` (stereo not given), for which the inhibition (concentration not given here) is 37.3% (inactive) and the inhibition under setting [1] is 11.7%.

As to `COc1ccc(C(=O)CSc2nc(=O)cc(N)n2-c2ccc(C)cc2)cc1OC`, the inhibition is -12% (inactive) (concentration not given here) and -11.4% under setting [1].

Turning to `O=C(CS(=O)(=O)Cc1ccccc1)N1CCN(Cc2ccc3c(c2)OCO3)CC1`, the inhibition (concentration not given here) was 12.5% (inactive) and the inhibition under setting [1] turned out to be 2.65%.

For the compound `CN(CCc1ccccn1)S(=O)(=O)c1ccccc1`, the inhibition by setting is: (concentration not given here) 4.78% (inactive); under setting [1], -3.86%.

Regarding `COc1ccc(C(=O)ON2C(=O)CCC2=O)cc1I`, the inhibition is 4.65% (inactive) (concentration not given here) and -0.225% under setting [1].

Regarding `Cc1cc(NC(=O)c2ccccc2Cl)c(OC(=O)c2ccccc2Cl)cc1C`, the inhibition reads like this: (concentration not given here) -5.73% (inactive); under setting [1], -9.05%.

Turning to `O=C(Oc1ccccn1)C1COc2ccccc2O1` (stereo not given), the inhibition was -4.64% (inactive) (concentration not given here) and -1.04% under setting [1].

As for `Cn1nnc2cc(NC(=O)NCc3ccco3)ccc21`, the inhibition (concentration not given here) was 9.79% (inactive) and the inhibition under setting [1] stood at 6.21%.

`COc1cc(N2C(=O)c3cccc4c([N+](=O)[O-])ccc(c34)C2=O)ccc1-n1nc(C)cc1C`: the inhibition reads like this: (concentration not given here) 3.2% (inactive); under setting [1], -0.9%.

`CC(=O)Nc1sc(/C(C#N)=C/c2ccc(N(C)C)cc2)nc1-c1ccc(C)cc1`: the inhibition runs as follows: (concentration not given here) 2.79% (inactive); under setting [1], -2.29%.

Consider `O=[N+]([O-])c1ccccc1OCCCNCc1ccco1`, for which the inhibition by setting is: (concentration not given here) 11% (inactive); under setting [1], 4.43%.

In the case of `CC(C)(C)SCCNC(=S)Nc1ccccc1`, the inhibition reads like this: (concentration not given here) 32.6% (inactive); under setting [1], 4.53%.

With `COC(=O)C1=C(C)N=C2SCCC(=O)N2C1/C=C/c1ccccc1` (stereo not given), the inhibition is -20.3% (inactive) (concentration not given here) and -9.41% under setting [1].

Regarding `CCSc1ncc(Cl)c(C(=O)Nc2c(C)n(C)n(-c3ccccc3)c2=O)n1`, the inhibition runs as follows: (concentration not given here) -0.94% (inactive); under setting [1], -0.4%.

Turning to `CC(=O)N(Cc1cc2ccc(C)cc2[nH]c1=O)c1ccc(C)cc1C`, the inhibition (concentration not given here) is -16.5% (inactive) and the inhibition under setting [1] was -2.06%.

`O=C(O)CCCCN1Cc2ccccc2C1`: the inhibition (concentration not given here) is 2.35% (inactive) and the inhibition under setting [1] is 7.06%.
